# Screening results deposited in PubChem BioAssay by National Center for Advancing Translational Sciences (NCATS).
# Shiga toxin inh: blocks Shiga toxin action in Vero cells; Vero cells, Shiga toxin protein synthesis inhibition reporter; inhibition, % at 38.7 µM; hit rate 9.2% among 290,000; AID 2315; in the data active = inhibition mostly above about 28%, no sharp cut-off; inactive = mostly below about 43%; note: 0% is about no effect
# CHX counter: counter-screen hit for Shiga toxin inhibitors, cycloheximide; hit rate 12% among 300,000; max response, %; cell reporter, cycloheximide protein synthesis inhibition counterscreen; in the data active = max response mostly above about 13%, no sharp cut-off; inactive = mostly below about 14%; note: read at 38.3 µM for the half of the compounds with a filed dose; 0% is about no effect
# Pf growth 96h: P. falciparum growth inhibition at 96 hours; P. falciparum luciferase reporter growth, 96 h; hit rate 6.9% among 320,000; Potency, µM (doses to about 28.7 µM), for the others: top-dose activity change, negative = inhibition, most hits filed as inhibitors; AID 504834; note: potency is the fitted concentration of half-maximal effect; % is set by controls: 0 for no effect and ±100 for the full control effect
#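 96 h incubation, 37 C, 5% CO2, of luciferase-reporter P. falciparum-infected RBCs (2% hematocrit, 0.05% parasitemia final) with test compounds; endpoint luminescence.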
# Pf growth 48h: P. falciparum growth inhibition at 48 hours (one generation) | P. falciparum luciferase growth in erythrocytes, 48 h | Potency, µM (titrated, usually from 28.7 µM), for inactives: at the highest dose activity change, negative = inhibition, usual class: inhibitors | hit rate 5.9% among 310,000; note: potency is the fitted concentration of half-maximal effect; % is set by controls: 0 for no effect and ±100 for the full control effect
#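 Erythrocytes infected with P. falciparum carrying an integrated firefly luciferase reporter (2% hematocrit, 0.1% parasitemia final) were exposed to compounds in RPMI 1640 with 0.5% Albumax at 37 C, 5% CO2. Growth inhibition was scored as reduced luminescence.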
# LmPK inh: blocks Leishmania mexicana pyruvate kinase activity; Potency, µM (doses to about 57.5 µM), for inactives: top-dose activity change, negative = inhibition, actives largely listed as inhibitors; hit rate 0.37% among 290,000; Q27686; purified LmPK, Kinase-Glo ATP luminescence, 1 h; note: potency is the fitted concentration of half-maximal effect; % is set by controls: 0 for no effect and ±100 for the full control effect
# Target sequence (Q27686 whole entry, looked up): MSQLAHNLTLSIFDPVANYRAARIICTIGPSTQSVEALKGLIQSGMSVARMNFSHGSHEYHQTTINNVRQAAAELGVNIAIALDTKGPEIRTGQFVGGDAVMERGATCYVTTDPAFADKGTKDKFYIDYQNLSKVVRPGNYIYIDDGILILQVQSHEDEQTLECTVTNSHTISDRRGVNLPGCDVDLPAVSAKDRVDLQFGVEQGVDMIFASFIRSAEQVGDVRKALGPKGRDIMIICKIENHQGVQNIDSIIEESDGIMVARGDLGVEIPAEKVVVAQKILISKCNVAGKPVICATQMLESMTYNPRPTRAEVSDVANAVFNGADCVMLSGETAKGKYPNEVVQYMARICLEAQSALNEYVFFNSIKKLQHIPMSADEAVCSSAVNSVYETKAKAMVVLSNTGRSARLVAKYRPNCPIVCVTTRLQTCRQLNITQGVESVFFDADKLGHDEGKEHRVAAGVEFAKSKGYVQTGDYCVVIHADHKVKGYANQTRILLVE
#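 Purified LmPK (0.1 nM) converted ADP (0.1 mM) to ATP with PEP (0.5 mM) in imidazole buffer pH 7.2 with KCl and MgCl2, 1 h at room temperature. ATP was read by Kinase-Glo luminescence; data normalized to uninhibited and no-enzyme controls.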
# * = called active by the depositor; i = inactive; ? = inconclusive; / = no result shown; [ ] = another dose, or the depositor's remark. Rows were chosen to be rich in hits. Some 22% of all compounds tested hit in one or more screens of this group. Unless noted, calls come from the whole dose curve; as a rule, active = well fitted inhibition curve with a large enough effect; inconclusive = small, poorly fitted or top-dose-only effect, or another doubt; inactive = no such curve, though single readings can be large or run the other way.
SMILES,Shiga toxin inh,CHX counter,Pf growth 96h,Pf growth 48h,LmPK inh
CC(Nc1ccc(Br)cc1)C(=O)N/N=C/c1ccccc1OCc1ccccc1 (centres undefined),-6,-5,-3%,/,-1%
CC1CCN(CC(O)CN2c3ccccc3Sc3ccccc32)CC1 (centres undefined),22,-6,10%,?,-3%
COc1ccc(C[C@H]2CN3C(=NC[C@H]3Cc3ccccc3)N2CCNC(=O)CCC2CCCCC2)cc1,-6,-2,4.7µM*,?,-1%
COc1cc(/C=C2\SC(=S)N(CCC(=O)Nc3cccc(O)c3)C2=O)cc(OC)c1OC,/,8,?,?,14%
O=S(=O)(NCCc1ccccc1)c1ccc(Br)cc1,11,10,13µM*,-6%,-12%
Cc1nc(SCC(=O)N2c3ccccc3NC(=O)CC2C)c2c(C)c(C)sc2n1 (centres undefined),/,/,13µM*,?,/
Cc1cccc(N2CCN(C(=S)Nc3ccc4nc5n(c(=O)c4c3)CCCCC5)CC2)c1C,-3,-8,?,-29%,0%
CC1CC(C)CN(S(=O)(=O)c2ccc3c(c2)CC(C)N3C(=O)C2CC2)C1 (centres undefined),-2,-2,?,?,4%
CCN1CCN(C(=O)c2ccccc2N(Cc2ccccc2)S(=O)(=O)c2ccc(OC)cc2)CC1,-9,-1,?,?,-1%
CC1CCc2c(nc3nc[nH]n3c2=O)C1 (centres undefined),-16,-4,1.2µM*,/,17%
COc1ccc(NC(=O)c2ccc(C)cc2)c[n+]1[O-],32,12*,42%,35%,3%
Cc1nn(CCCC(=O)NCCc2ccccc2)c(=O)c2nccn12,15*,7,12%,14%,-6%
COc1ccc(NC(=O)CSc2nnc(NC(=O)C3CCC3)s2)cc1,33,-8,16%,6%,-5%
COC(=O)c1ccc(COc2ccccc2/C=C/C(=O)c2ccc(OCC(=O)O)cc2)cc1,47,1,1.5µM*,?,-2%
COc1cc(/C=N/NC(=O)c2ccncc2)ccc1O,10,2,?,17%,-11%
O=C(C1=C[C@@H](c2ccc(Br)cc2)C[C@@H](OCCCCO)O1)N1CCOCC1,9,3,1%,0%,10%
COc1ccccc1OCCCOc1cccc(/C=C2\SC(=O)NC2=O)c1,/,4,-6%,-3%,16%
CN(CCCNC(=O)Cn1c(=O)c2cccn2c2ccccc21)Cc1ccccc1,-5,-4,?,-9%,-5%
c1ccc(-c2nc3c(ccc4ccccc43)[nH]2)nc1,94*,42*,-6%,200%,-17%
Cc1noc(C)c1COc1cccc(C(=O)OC(C)C#N)c1 (centres undefined),7,-1,42%,?,7%
CC(=O)c1cccc(NC(=O)C2C3C=CC(C3)C2C(=O)O)c1 (centres undefined),11,2,23%,19%,-3%
NC(=O)[C@@H]1CCCN1C(=O)[C@H](Cc1cnc[nH]1)NC(=O)[C@@H]1CCC(=O)N1,/,/,?,-23%,/
O=C(C1CC1)N1CCN(c2nc3ccccc3s2)CC1,132*,33*,1%[5.75 µM],220%,-7%
O=C(Nc1cc(Cl)ccc1Cl)c1ccco1,/,0,2%,-10%,6%
Clc1ccc(Nc2c3c(nc4ncnn24)CCC3)cc1,-12,-3,?,?,-2%
SMILES,Shiga toxin inh,CHX counter,Pf growth 96h,Pf growth 48h,LmPK inh
O=C(N/N=C/c1ccc(OCc2ccccc2)cc1)c1ccncc1,81,13*,?,3%,-1%
O=C(/C=C/c1ccco1)Nc1ccccc1N1CCOCC1,-5,1,27%,17%,0%
CCCCCCNC(=O)c1c(O)c2cccc3c2n(c1=O)CCC3,19,10,?,11%,-12%
COc1ccccc1C(=O)OCC(=O)Nc1cccc(S(=O)(=O)N2CCCC2)c1,/,/,-3%,?,/
COc1cccc(CN2CCN(Cc3cccc4c3OCO4)CC2CCO)c1 (centres undefined),47,19*,0%,149%,-10%
COc1ccc(NC(=O)CSc2ccc3nnc(-c4ccccn4)n3n2)cc1,-19,10,12µM*,?,2%
CCOC(=O)N1CCN(C(=O)c2c[nH]c3ccc(S(=O)(=O)N(C)c4ccc(OCC)cc4)cc3c2=O)CC1,-2,-4,13µM*,24%,-3%
C/C(=N/OCc1ccc(Br)cc1)c1ccccn1,60*,26*,441%,i,-9%
Cc1ccc2nc(C)cc(NCCO)c2c1,-7,-1,/,-15%,1%
COc1ccc(C2C(C#N)=C(N)N(N(C)C)C3=C2C(=O)CCC3)cc1 (centres undefined),-12,-6,2.3µM*,-1%,5%
Cc1ccc2nc3c(cc2c1)CC1(C(=O)N(C)C(=O)N(C)C1=O)C1CCCCN31 (centres undefined),69*,19*,/,43%,1%
COc1ccc(-n2ccnc2SCC(=O)NC2CCCC2)cc1,/,/,-1%,-7%,/
O=C(NC1CC2CCC1C2)c1ccc(CN2CCOCC2)cc1 (centres undefined),117*,34*,/,47%,-3%
CCN(CC)C(=O)c1ccc(NC(=O)COc2ccccc2F)cc1,76*,22*,255%,101%,-13%
Cc1cc(C)cc(OCC(=O)NNC(=O)c2ccccn2)c1,/,/,3.3µM*,5.2µM*,/
CCOC(=O)C1=NN(C(C)=O)C2C(=O)N(CC)C(=O)C12 (centres undefined),15,-2,9%,2%,-5%
COC(=O)C(C)N(C(=O)c1cccc2ccccc12)c1c(C)cccc1C (centres undefined),-12,-3,/,15µM*,1%
CC(NC(=O)c1ccco1)C(=O)N1CCN(C(c2ccccc2)c2ccccc2)CC1 (centres undefined),-5,2,31%,13µM*,2%
Cc1c(C(=O)N(C)C2CCCCC2)sc2nc3ccc(N)cc3n12,43*,31*,/,/,/
O=C(CSc1nnc(SCc2ccc(Cl)cc2)s1)N/N=C/c1ccc(Cl)cc1Cl,55*,33*,7%,85%,0%
O=C(Nc1ccc(S(=O)(=O)Nc2cnc3ccccc3n2)cc1)c1cc(F)c(F)cc1Cl,1,-2,32%,3%,5%
Cc1cc(O)c(CN2CCN(S(=O)(=O)c3cccs3)CC2)cc1C(C)C,/,/,4.1µM*,1.7µM*,/
COc1ccc(Br)c(-c2nc(CS(=O)(=O)c3ccc(F)cc3)no2)c1,37*,20*,32%,29%,-5%
CCOc1ccc(OCc2ccc(C(=O)NC(C)(C)C)o2)cc1,37*,12,?,-11%,-8%
O=c1cc(CCl)nc2sc3ccccc3n12,24,12,-11%,5%,-3%
CC(=O)c1cccc(NC(=O)c2cnn(-c3ccccc3)c2C)c1,90*,45*,98%,97%,1%
